Measurements published in PubChem BioAssay (NCI).
Where “and” joins values, the source holds several entries; their conditions need not be identical. Equal entries are not always repeated. This is part of a sample that, as a whole, favours compounds with a hit. Of some 79,000 tested, about 15% had one in any assay. Cut-off read from the data, not from the text of the source: active = growth inhibition above about 70%; inactive = the rest.

What was measured:
[1] = NCI Yeast Anticancer Drug Screen. Data for the rad50 strain (AID 155);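 note: 0% = growth of vehicle-only cultures of the same strain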; conditions: S. cerevisiae rad50 strain growth inhibition; at 50.0 µM; active compounds read high
Procedure, shortened: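 DNA repair mutant yeast, compound exposure, growth read-out; inhibition is taken relative to vehicle.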

[2] = NCI Yeast Anticancer Drug Screen. Data for the mec2-1 strain (AID 157); conditions: S. cerevisiae mec2-1 strain, at 50.0 µM, active compounds read high
Procedure, shortened: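 mec2-1 yeast strain, carrying an alteration in DNA damage repair or cell cycle control, was exposed to compounds; growth inhibition was measured relative to vehicle-treated controls.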

[3] = NCI Yeast Anticancer Drug Screen. Data for the sgs1 mgt1 strain (AID 161);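 note: 0% = growth of cultures given vehicle only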; conditions: S. cerevisiae sgs1 mgt1 strain, at 50.0 µM, active compounds read high
Procedure, shortened: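 Yeast cells carrying a defined DNA-repair defect were exposed to test compounds. Growth inhibition was measured relative to vehicle-treated controls.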

[4] = NCI Yeast Anticancer Drug Screen. Data for the cln2 rad14 strain (AID 165);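 note: 0% = growth equal to vehicle treated cultures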; conditions: S. cerevisiae cln2 rad14 strain, at 50.0 µM, active compounds read high
Procedure, shortened: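 Yeast carrying cln2 and rad14 alterations (cell cycle control and DNA damage repair) were exposed to compounds. Growth inhibition was measured against vehicle-treated controls.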

[5] = NCI Yeast Anticancer Drug Screen. Data for the bub3 strain (AID 167); conditions: S. cerevisiae bub3 mutant strain, at 50.0 µM, active compounds read high
Procedure, shortened: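 In this screen, a yeast mutant lacking normal mitotic checkpoint function is challenged with compound. Relative growth versus vehicle gives the inhibition value.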

[6] = NCI Yeast Anticancer Drug Screen. Data for the mlh1 rad18 strain (AID 175); conditions: S. cerevisiae mlh1 rad18 strain growth inhibition; at 50.0 µM; active compounds read high
Procedure, shortened: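 Growth inhibition of the yeast strain was measured after compound exposure and expressed relative to vehicle-treated controls. The strain carries defined defects in DNA damage repair.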

Measured: growth inhibition

Nc1nc(N)c(Br)c(=O)[nH]1
inactive: [1] -11.3% and 9% | [2] -36.4% and -24.6% | [3] -11.3% and -38.1% | [4] 12.2% and -83.6% | [5] -10.9% and -13.3% | [6] -6.75% and -21.4%

O=C(NNC(=S)NC1OC(CO)C(O)C(O)C1O)c1cccc(C(=O)NNC(=S)NC2OC(CO)C(O)C(O)C2O)n1 (stereo not given)
inactive: [1] 1.45% | [2] 19.9% and -22.6% | [3] 31.4% and 25.2% | [4] 21.4% and 7.8% | [5] 17.1% and 8.4% | [6] 27.4% and 14.9%

OCC1CCCCO1 (stereo not given)
inactive: [1] 0.3% and 1.8% | [2] -13.7% and -6.7% | [3] 2.4% and -24.7% | [4] -1.65% and -37.9% | [5] 7.65% and -10.8% | [6] 3% and -8.4%

O=C(O)/C=C/c1cccc(Cl)c1
inactive: [1] 14.2% and -11.2% | [2] 10.2% and -19.9% | [3] 3.25% and -12.2% | [4] -16.1% and 13.5% | [5] -6.7% and -28.2% | [6] 24.8% and 23.6%

CCOC(=O)C(c1ccccc1)c1cccc(C(C(=O)OCC)c2ccccc2)n1 (stereo not given)
inactive: [1] 3.1% and 8.55% | [2] 0.2% and 0.1% | [3] -16.9% and -33.5% | [4] -3.05% and -41.7% | [5] 1.8% and -3.6% | [6] 17.6% and -13.7%

COc1cc2c(c(OC)c1OC)-c1ccc(OC)c(=O)cc1C([N+](C)(C)C)CC2 (stereo not given)
inactive: [1] 21.2% and -13.3% | [2] 12.3% and 7.7% | [3] 16.9% and -18.1% | [4] -0.65% and -11.1% | [5] -3% and -0.4% | [6] 25.5% and 7.4%

COc1ccc2c(=O)oc3c(OC)cc(CCN(C)C)c4c(=O)oc1c2c34
inactive: [1] 62.9% and -8.15% | [2] -0.55% and -23.4% | [3] 0.35% and -57.6% | [4] 4.3% and -24.4% | [5] 20.2% and -43.8% | [6] 25.4% and -30.3%

C/C=C(\C)C(=O)O
inactive: [1] 17.6% and -9.95% | [2] 9.3% and -5.05% | [3] -4.9% and -41.8% | [4] 13.2% and 2.25% | [5] 11.4% and -42.2% | [6] 25% and 9.75%

CC1=NN(c2ccc([N+](=O)[O-])cc2)C(=O)C1[N+](=O)[O-] (stereo not given) (tested in a mixture with another compound)
inactive: [1] 20.1% and 26.6% | [2] 1.95% and 2.9% | [3] 12.3% and 34.4% | [4] 14.8% and 13.1% | [5] -1.75% and -1.25% | [6] 3.35% and 12.8%

NC(=O)c1nnn(Cc2ccccc2)c1N
inactive: [1] 5.55% and 31.2% | [2] 5.6% and -1.5% | [3] -3.05% and -4.65% | [4] -4.65% and -1.95% | [5] 6.9% and -5.2% | [6] 9.6% and 3.3%

Cc1cccc(OC(=O)Cc2ccccc2)c1
inactive: [1] -17.1% and -34.1% | [2] -14.6% and -8.2% | [3] -6.1% and -8.35% | [4] -9.45% and -38% | [5] 13.6% and -12.9% | [6] -16.2% and -8%

O=C1CC2(CC=CCC23OCCO3)CC(CI)O1 (stereo not given)
inactive: [1] -14.1% and 7.75% | [2] -8.25% and -1.25% | [3] 3.1% and 24.8% | [4] 5.9% and 5.1% | [5] -10.2% and 10.9% | [6] 10.7% and 9.55%

O=C1Nc2ccccc2C(=O)C1=Ic1ccccc1
inactive: [1] 5% and -15.9% | [2] -11.6% and -15.4% | [3] -0.55% and -9.6% | [4] -6% and -25.2% | [5] -7.1% and -4.5% | [6] 4.15% and 17.8%

COC(=O)CCC1C(C)(C(C)=O)CCC2C1(C)CCC1(C)C3CC(C)(C)CCC3(C)CCC21C (stereo not given)
inactive: [1] 1.65% and 1.05% | [2] 1.05% and -5.35% | [3] -11.8% and -15.2% | [4] -7.8% and -3.65% | [5] -3.9% and -2.15% | [6] 13.8% and 4.4%

O=C(O)c1cc([N+](=O)[O-])ccc1Nc1ccccc1
inactive: [1] 10.8% and -9.95% | [2] 0.2% and -12.4% | [3] -7.05% and -3.35% | [4] 31.6% and -28.6% | [5] 18.6% and -3.55% | [6] 18.1% and -6.2%

CCC(C(=O)O)c1ccccc1 (stereo not given)
inactive: [1] 10.7% and 12.6% | [2] 5.4% and 3.95% | [3] 9.4% and 1.25% | [4] -12.2% and -29.8% | [5] -19.6% and -1.9% | [6] 22.4% and 2.4%

C/C(=N\NC(=O)c1ccncc1)c1ccc(F)cc1
inactive: [1] 3.95% and -7.7% | [2] 9.55% and -14.3% | [3] 4.15% and -16.4% | [4] 3.85% and 0.7% | [5] 5.5% and -28.4% | [6] 14.3% and -4.6%

CC1(C)OCC(C2OC(C)(C)OC2C2OC(O)C=CC2=O)O1 (stereo not given)
inactive: [1] 19.8% and 18.5% | [2] 18.9% and 2.1% | [3] 24.6% and 6.5% | [4] 9.05% and -4.9% | [5] 24.9% and 10.9% | [6] 20.3% and 10.6%

O=C(Nc1nn[nH]n1)c1nc(-c2ccccc2)cc(=O)[nH]1
inactive: [1] -15.6% and -10.2% | [2] -3.75% and 9.5% | [3] 7.35% and 5.4% | [4] -49.8% and 1.15% | [5] 5.7% and -5.95% | [6] 1.95% and -2.25%

COc1cc(-c2[o+]c3cc(O)cc(O)c3cc2O)cc(O)c1O
inactive: [1] 28.6% and 0.3% | [2] 17.6% and -25.1% | [3] 23.1% and 0.7% | [4] 12.5% and -24.9% | [5] 19.6% and 19.1% | [6] 30.2% and 24.2%
